Experimental data: PubChem BioAssay AID2108 (National Center for Advancing Translational Sciences (NCATS), 2009)
Inconclusive results are not listed. Calls of active or inactive are those of the source. Calls follow the shape of the dose curve; as a rule, active = well fitted curve in the direction sought with a large enough effect; inconclusive = small, poorly fitted or top-dose-only effect, or effect the other way, or another doubt; inactive = no such curve, though single readings can be large or run the other way.

Biological target: Alpha-galactosidase A (Homo sapiens) (UniProt P06280)
Sequence (P06280 32-429 limits assumed): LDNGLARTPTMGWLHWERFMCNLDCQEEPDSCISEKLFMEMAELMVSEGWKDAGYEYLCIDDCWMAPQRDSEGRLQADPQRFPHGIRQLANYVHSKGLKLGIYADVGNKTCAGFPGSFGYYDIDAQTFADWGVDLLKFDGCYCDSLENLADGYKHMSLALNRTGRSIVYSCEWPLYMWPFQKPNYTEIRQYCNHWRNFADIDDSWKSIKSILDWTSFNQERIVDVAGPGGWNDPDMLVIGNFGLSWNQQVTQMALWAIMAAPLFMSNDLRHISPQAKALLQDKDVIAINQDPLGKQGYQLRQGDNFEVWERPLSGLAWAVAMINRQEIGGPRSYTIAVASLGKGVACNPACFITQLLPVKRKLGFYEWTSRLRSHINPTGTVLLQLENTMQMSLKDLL
Test: Confirmation of Inhibitors of Human alpha-Galactosidase Using Spleen Homogenate; also: 0% is about no effect
Settings: alpha-galactosidase enzyme activity; series mostly up to 56.2 µM; activity change: at the top concentration
From the text: NIH Chemical Genomics Center [NCGC]
NIH Molecular Libraries Probe Production Centers Network [MLPCN]
Assay Submitter (PI): Wei Zheng
Alpha-galactosidase is a homodimeric glycoprotein that hydrolyzes the terminal alpha-galactosyl moieties from glycolipids and glycoproteins. Deficiency of this enzyme results in Fabry Disease with progressive accumulation of globotriaosylceramide and other glycosphingolipids in vascular endothelial cells that causes renal failure, myocardial infarction and stroke, and premature death in patients. It has been reported that the improper folding and trafficking of alpha-galactosidase resulting from genetic mutations may account for a significant number of Fabry patients. […] We optimized this alpha-galactosidase assay in 1536-well plate format for identification of novel small molecule inhibitors or activators with structures other than the sugar analogs in order to develop new pharmacological chaperones. In particular, this assay is directed towards discovering compounds active in more natural setting, tissue homogenate, that may have been missed by screens of the purified enzyme under more stringent conditions. This assay attempted to confirm hits from the primary screening.
NCGC Assay Protocol Summary:
This is a fluorogenic enzyme assay with 4-methylumbelliferyl-alpha-D-galactopyranoside as the substrate and human spleen homogenate containing alpha-galactosidase as the enzyme preparation. Upon hydrolysis of this fluorogenic substrate, the resulting product, 4-methylumbelliferone (which excites at 365 nm and emits at 440 nm) can be detected by a fluorescence plate reader. Data were normalized to the controls for basal activity (without enzyme) and 100% activity (with enzyme). The AC50 values were determined from concentration-response data modeled with the standard Hill equation.
Assay buffer: 50 mM citric acid (titrated with potassium phosphate to pH 5.0), 0.01% Tween-20 (pH 5.0 is an optimal condition for this enzyme assay)
1536-well assay protocol for the alpha-galactosidase from human spleen homogenate:
(1) Add 2 ul/well spleen homogenate (1 ug)
(2) Add 23 nL compounds in DMSO solution. The final titration was 0.5 nM to 58 uM.
(3) Add 2 ul of substrate (1 mM final)
(4) Incubate at 37C for 40 min
(5) Add 2 ul stop solution (1M NaOH and 1M Glycine mixture, pH 10)
(6) Detect the assay plate in a ViewLux plate reader (PerkinElmer) with Ex=365 nm and Em=440nm.
Keywords: Alpha-galactosidase, Fabry Disease, pharmacological chaperone, chaperone therapy, high throughput screening, alpha- galactosidase inhibitor, MLSMR, MLSCN, NIH Roadmap, qHTS and NCGC

Activity change, inactive:
O=C(O)c1cc(NCc2ccccc2)ccc1N1CCOCC1 -1.74%, O=c1oc2ccc3ccccc3c2cc1-c1nc2c(s1)CCc1ccccc1-2 8.82%, N#Cc1ccccc1S(=O)(=O)N1CCOCC1 8.2%, C=CCCCCCCCCCCCc1ccco1 -17.2% [at 287 µM], Cc1ccc(-c2nc(-c3cc4ccccc4oc3=O)sc2C)cc1 12.7%, CCc1ccc(N=CC23c4ccccc4C(c4ccccc42)C2C(=O)N(c4ccc(OC)cc4)C(=O)C23)cc1 (stereo not given) 1.98% [at 23.6 µM], Nc1ccccc1N=Cc1ccc(-c2cccc(Cl)c2)o1 8.41%, O=C(Nc1nnc(-c2cccc(F)c2)s1)Nc1ccccc1F 13.6%, CSc1ccccc1NC(=O)CN(C)CC(=O)NCc1ccccc1 1.93% [at 23.6 µM], O=C(O)Cc1sc(-c2cc3ccccc3oc2=O)nc1-c1ccc(-c2ccccc2)cc1 -0.387%, CC(=O)c1ccc(N2CCN(S(=O)(=O)c3ccc4c(c3)CC(=O)N4)CC2)cc1 2.16%, O=C(c1cc2c(ccc3ccccc32)oc1=O)N1CCN(CCO)CC1 14.3% [at 23.6 µM], O=c1[nH]c(CN2CCN(c3ccccc3O)CC2)nc2ccccc12 9.3%, C[C@H](NC(=O)/C(C#N)=C/c1ccc(O)c(O)c1)c1ccccc1 3.29%, COC(=O)c1ccc(CSc2cc(C)c3cccc(C)c3n2)o1 -0.608% [at 23.6 µM], CC(=O)Oc1ccc2cc(-c3nc(-c4ccccc4)c(C)s3)c(=O)oc2c1 6.44%, CCc1ccc(-c2nc(-c3cc4ccc(OC(C)=O)cc4oc3=O)sc2C)cc1 2.98%, Cn1cnc2c(NCc3ccccc3)nc(NCCO)nc21 4.37%, CCOc1c(Br)cc(CNc2ccc(N3CCOCC3)cc2)cc1OC -4.15%, Cc1ccc(S(=O)(=O)N2CCN(CC(=O)N/N=C\c3ccccn3)CC2)cc1 10.8%, Cc1ccccc1S(=O)(=O)N1CCOCC1 3.91%, CN1CCN(S(=O)(=O)c2ccccc2)CC1 10.6%, CNc1ncnc2c1ncn2[C@H]1C[C@H](OP(=O)(O)O)[C@@H](COP(=O)(O)O)O1 -2.16% [at 287 µM], CCCCn1c(CN2CCN(c3cccc(Cl)c3)CC2)nc2c1c(=O)n(C)c(=O)n2C 0.243% [at 23.6 µM], C=CCn1c2ccccc2c2nnc(SCC(=O)NC(C(=O)OC)C(C)C)nc21 (stereo not given) 3.19% [at 23.6 µM], Cc1noc(C)c1S(=O)(=O)N(CC(=O)N1CCc2ccccc21)c1ccc(C(C)C)cc1 2.56%, Nc1c(NCCN2CCCCC2)c2ccccc2oc1=O -3.82%, CC1=CC(=C2C=CC(=O)C=C2)C=C(C)N1C -1.91% [at 23.6 µM], COc1ccc(C(=O)N2CCn3c(C)ccc3C2C)cc1 (stereo not given) -1.12%, COc1cc(C2c3cc4c(cc3C(OC3OC5COC(C)O[C@@H]5C(O)C3O)C3COC(=O)C23)OCO4)cc(OC)c1O (stereo not given in full) -0.18%, CCCN1CNc2c(c(=O)[nH]c(=S)n2CCc2ccc(OC)c(OC)c2)C1 1.78% [at 23.6 µM], Nc1c(NCCN2CCOCC2)c2ccccc2oc1=O -4.2%, Cc1ccc2nc(-c3ccccc3N)[nH]c2c1 20.8%, CCc1sc(-c2cc3ccc(O)cc3oc2=O)nc1-c1cc(C)ccc1C 16.4%, N#CCCN1CCN(S(=O)(=O)c2ccc(S(=O)(=O)N3CCOCC3)cc2)CC1 6.75%, Cc1ccc(S(=O)(=O)NN2C(=O)/C(=C\c3ccc(Cl)cc3)SC2=S)cc1 -6.49%, O=C(NCC1CCOCC1)c1ccc2nc(Cc3cccc(Cl)c3)oc2c1 -6.97%, O=C1CC(c2ccccc2)Cc2nc(NCc3ccco3)ncc21 (stereo not given) -2.65%, CCN(CC)c1ccc(-c2nc3cnccn3c2NC2CCCC2)cc1 -11%

outcome, inactive:
COc1ccc(/C=C/c2nnc(NC(=O)CSc3ccc(Cl)cc3)s2)cc1
